Bioassay records as filed in PubChem.
This is a sample that favours compounds with a hit; in the whole collection about 1.8% have one here.
Granule exo inh = lytic granule exocytosis inhibition; AID 651702; inhibition, % at 10 µM; actives 0.66% (n = 360,000); TALL-104 LAMP-1 surface exposure, flow cytometry; cells stimulated with thapsigargin and PMA;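 active = inhibition above about 55%, limit read from the data; inconclusive = no clear call, values can overlap the other calls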
Myeloid diff 2 = promotes myeloid progenitor differentiation; ER-HoxA9 myeloid progenitors, lysozyme-GFP differentiation, flow cytometry; calls only at 10 µM; actives 1% (n = 360,000); AID 624256;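 active = normalized GFP-positive differentiation at or above the plate's own cutoff, the solvent-only control mean plus 3 SD; inconclusive = no clear call, values can overlap the other calls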;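 also: cells exposed to compound for four days before flow analysis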
ABCB6 inh MLPCN = inhibitors of human ABC transporter ABCB6; Q9NP58; K562-ABCB6 porphyrin accumulation, flow cytometry, 1 h; stronger effect = lower value; fluorescence ratio to DMSO, % at 10 µM; actives 0.19% (n = 360,000); AID 602162;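 active = fluorescence ratio to DMSO below 75%, the collection mean minus 3 SD; inconclusive = too few cells collected in the well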;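 also: signal is porphyrin accumulated inside mitochondria; 100% equals median channel fluorescence of DMSO control wells; lower ratio means ABCB6 inhibition with less porphyrin fluorescence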
Target sequence (Q9NP58 whole entry, looked up): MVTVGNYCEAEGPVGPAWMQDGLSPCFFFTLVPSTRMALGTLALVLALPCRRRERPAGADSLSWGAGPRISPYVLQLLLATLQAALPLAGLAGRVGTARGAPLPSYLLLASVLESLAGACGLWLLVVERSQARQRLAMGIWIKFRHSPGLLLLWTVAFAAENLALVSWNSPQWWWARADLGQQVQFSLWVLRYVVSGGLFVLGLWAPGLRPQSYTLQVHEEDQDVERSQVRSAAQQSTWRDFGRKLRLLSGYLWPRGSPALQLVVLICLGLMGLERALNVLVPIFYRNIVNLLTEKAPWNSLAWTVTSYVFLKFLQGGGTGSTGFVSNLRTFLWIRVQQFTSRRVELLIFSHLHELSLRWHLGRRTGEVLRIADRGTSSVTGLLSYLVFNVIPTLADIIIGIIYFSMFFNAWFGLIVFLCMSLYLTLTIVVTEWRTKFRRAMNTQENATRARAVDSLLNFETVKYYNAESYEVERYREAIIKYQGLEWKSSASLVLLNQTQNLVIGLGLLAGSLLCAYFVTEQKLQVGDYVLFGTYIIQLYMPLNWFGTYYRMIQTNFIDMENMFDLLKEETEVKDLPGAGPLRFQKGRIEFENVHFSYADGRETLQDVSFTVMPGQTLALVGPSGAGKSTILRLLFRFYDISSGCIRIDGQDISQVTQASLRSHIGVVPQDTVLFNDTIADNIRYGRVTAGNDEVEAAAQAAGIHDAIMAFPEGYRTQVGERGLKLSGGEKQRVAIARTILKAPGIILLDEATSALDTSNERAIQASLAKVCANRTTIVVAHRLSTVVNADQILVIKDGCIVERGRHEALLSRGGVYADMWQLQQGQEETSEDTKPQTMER
ABCB6 inh CP1 = inhibitors of human ABC transporter ABCB6 | ratio response (% of DMSO), % at 10 µM | AID 602430 | K562-ABCB6 porphyrin accumulation, flow cytometry, 1 h; stronger effect = lower value | shares compounds with ABCB6 inh MLPCN | 700 tested, under 10 active;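 active = repeat-averaged ratio response below 75% of DMSO, the collection mean minus 3 SD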;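 also: median porphyrin fluorescence at 575 nm with 488 nm excitation from mitochondria; lower ratio means less porphyrin signal so ABCB6 inhibition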
Myeloid diff CP1 = myeloid differentiation induction. shares compounds with Myeloid diff 2. ER-HoxA9 myeloid progenitors, GFP/Mac1 double-positive flow. calls only. actives 2% (n = 2,300);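 active = share of green or green-and-red cells above 9 and 9% in run 1 or 4 and 3% in run 2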
GFP autofluor = counter-screen for myeloid differentiation promoters: compound fluorescence. shares compounds with Myeloid diff 2. actives 7.4% (n = 2,300). ER-HoxA9 myeloid progenitors, no estrogen, GFP autofluorescence flow cytometry; vehicle wells 0%, positive control 100%. fluorescence response, % (test concentration not listed);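 active = over 5% cells positive for green fluorescent reporter, or over 2% positive for both it and APC stain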;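 also: range taken on the double positive population between DMSO and positive control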
Starred values were filed as active, the others as inactive; i = inactive; ? = inconclusive; . = not tested or not shown; + = active, no number.

SMILES	Granule exo inh	Myeloid diff 2	ABCB6 inh MLPCN	others
O=C1NC(=S)N(c2ccc(Cl)cc2)C(=O)/C1=C/N1CCN(C(=O)c2ccco2)CC1	-2	i	100	Myeloid diff CP1=i;GFP autofluor=0
CN1CCCC1CCOC(C)(c1ccccc1)c1ccc(Cl)cc1 (stereo unspecified)	6	i	97
COC(=O)C1=C(c2cccc(OC)c2OC)C[C@@H]2CC[C@H]1N2C(=O)NCc1cccc2ccccc12	-9	i	95
COC(=O)C1=C(c2ccc(OC)c(OC)c2)C[C@@H]2CC[C@H]1N2C(=O)N1CCCCC1	1	i	94
CC(C)OC(=O)c1c(N)n(Cc2ccco2)c2nc3ccccc3nc12	-5	i	101
CCCC/C(=N\O)c1c[nH]c2ccccc12	-2	i	95
CCCCCn1c(=O)c(C(=O)Nc2cc(C)ccn2)c(O)c2ccccc21	-3	+	97
C=C1C(=O)O[C@@H]2C[C@@H](C)[C@@H]3C4OC4C(=O)[C@@]3(C)[C@@H](O)[C@H]12 (stereo partly specified)	-3	?	94
Cc1ccc(OCCOc2cccc(C=C3C(=O)NC(=O)NC3=O)c2)c(C)c1	7	i	107
CCC1(CCC(C)C)C(=O)NC(=S)NC1=O	-1	i	90
O=C(O)CCn1cc(C=C2C(=O)NC(=O)NC2=O)c(-c2cc3ccccc3oc2=O)n1	-3	i	111
Cc1cccc(C(=O)NC(Oc2ccccc2)C(Cl)(Cl)Cl)c1 (stereo unspecified)	-2	i	94	Myeloid diff CP1=i;GFP autofluor=2
CN1/C(=C\C=Nc2ccccc2)C(C)(C)c2ccccc21	-1	i	260
CC1([N+](=O)[O-])COP(=O)(Nc2cccc(Br)c2)OC1 (stereo unspecified)	0	+	295
C=CCC1(CCCCC)C(=O)NC(=S)NC1=O	-8	i	88
CCOC(=O)[C@]12Cc3cc(OC)ccc3[C@H]1N(C)C(=O)c1cc(OC)ccc12	-7	i	100
O=C(COC(=O)c1cccc(O)c1)Nc1ccc(Cl)cc1C(=O)c1ccccc1	4	i	97
O=C1NC(=S)N(c2ccc(F)cc2)C(=O)/C1=C\c1ccoc1	-4	i	77
OCC(Br)CBr (stereo unspecified)	7	i	98
COC(=O)C1=C(c2ccccc2)C[C@@H]2CC[C@H]1N2C(=O)NCCS(C)=O (stereo partly specified)	-14	i	97
CCN1CC=C(c2c[nH]c3ccccc23)CC1	0	+	101
O=c1c2ccccc2nc(/C=C/c2ccccc2O)n1-c1ccccc1O	8	+	123	Myeloid diff CP1=i;GFP autofluor=59*
COc1ccc(CC(=O)Nc2ccc(C#N)c(Cl)c2)cc1S(=O)(=O)N1CCOCC1	-11	i	87
COC(=O)C1=C(c2ccccc2)C[C@@H]2CC[C@H]1N2C	-2	i	95
O=C1NC(=O)C(=Cc2ccc(Sc3ccccc3)o2)C(=O)N1	98*	i	87
SMILES	Granule exo inh	Myeloid diff 2	ABCB6 inh MLPCN	others
CCOP(=O)(OCC)C1(O)C(=O)Nc2ccc(Br)cc21 (stereo unspecified)	4	i	82
CC1(C)C(c2ccccc2)=NC(c2cccnc2)N1O (stereo unspecified)	-1	+	91	Myeloid diff CP1=i;GFP autofluor=0
CCOP(=O)(OCC)C(NC(=O)c1cccc(C)c1)C(Cl)(Cl)Cl (stereo unspecified)	4	i	99
CCOC(=O)[C@]12Cc3cc(N(C)C)ccc3[C@H]1N(Cc1ccccc1)C(=O)c1ccccc12	-4	i	98
COc1ccc(Oc2cc(NC(=O)c3nn(C)cc3[N+](=O)[O-])cc([N+](=O)[O-])c2)cc1	-1	i	96	Myeloid diff CP1=i;GFP autofluor=0
O=C(O)CCC(=O)NCCC1=c2ccccc2=N/C1=C\c1c(O)n(Cc2ccc(F)cc2)c(=S)[nH]c1=O	-3	+	103
CNC(=O)NC(O)C(Cl)(Cl)Cl (stereo unspecified)	1	.	98
Cc1cc(N2CCCC2)ccc1C=C(C#N)C#N	0	+	106	Myeloid diff CP1=i;GFP autofluor=4
CCCCCCn1c(O)c(C=Nc2ccccc2N2CCOCC2)c(=O)[nH]c1=S	0	i	138	Myeloid diff CP1=i;GFP autofluor=0
COC(=O)C1=C(c2cc3ccccc3s2)C[C@@H]2CC[C@H]1N2C(=O)NC1CCCCC1	-6	i	98	Myeloid diff CP1=+;GFP autofluor=0
COc1ccc2c(c1OC)CN1CCc3cc4c(cc3[C@H]1C2)OCO4	1	i	108
COCCOC(=O)c1c(N)n(Cc2ccco2)c2nc3ccccc3nc12	-5	i	103	Myeloid diff CP1=i;GFP autofluor=2
CC1(C)C(C(=O)N2CCN(c3ccc(Cl)cc3)CC2)C1(C)C	5	i	97
CCOc1cc2c(cc1OCC)-n1cccc1C(c1ccccc1OC)NC2 (stereo unspecified)	-7	i	73*	ABCB6 inh CP1=98
COc1ccc(-c2cc(-c3ccccc3)[n+](C)c(-c3ccccc3)c2)cc1	4	i	90
CCOC(=O)[C@]12Cc3cc(Cl)ccc3[C@H]1N(C)C(=O)c1cc(OC)ccc12	2	+	92
O=C(/C=C/c1ccc2c(c1)OCO2)c1c(O)n(CCC2=CCCCC2)c(=O)[nH]c1=O	1	i	100	Myeloid diff CP1=i;GFP autofluor=0
CC1(C)CSC(=NCc2ccccc2)N1	2	i	93
COc1ccc(-c2ccc3c(c2)CN(C(=O)C(C)(C)C)Cc2cnnn2-3)cc1	10	i	97
C=C1C[C@]2(O)[C@@]3(C)CCC(=O)C(C)(C)C3=C(O)C(=O)[C@@]2(C)[C@@H]2C(=O)O[C@@](C)(C(=O)OC)C(=O)[C@@]12C	0	+	101	Myeloid diff CP1=i;GFP autofluor=0
Cn1cnc(CCN)c1	-6	i	98
CCOc1cc2c(cc1OCC)-n1cccc1C(c1ccccc1O)NC2 (stereo unspecified)	13	i	91
COC(=O)C1=C(c2ccc(OC(F)(F)F)cc2)C[C@@H]2CC[C@H]1N2C(=O)NCCOc1ccccc1Cl	-6	i	104
O=C(O)Cn1cc(C=C2C(=O)NC(=O)NC2=O)c2ccccc21	27	i	98
COC(=O)C1=C(c2cccc(C#N)c2)C[C@@H]2CC[C@H]1N2C(=O)NC1CCCCC1	12	+	96	Myeloid diff CP1=i;GFP autofluor=0
C=C(C)[C@@H]1[C@H]2OC(=O)[C@H]1[C@]1(O)C[C@H]3O[C@]34C(=O)O[C@H]2[C@]14C	0	i	98
CCN1/C(=C/C=C/C2=[N+](CC)c3ccccc3C2(C)C)C(C)(C)c2ccccc21	69*	?	.
CCN(C(=O)COC(=O)Cc1ccccc1)c1c(N)n(Cc2ccccc2)c(=O)[nH]c1=O	2	i	97
